About 2,900 (47%) of roughly 6,200 compounds were called active. So high a share suggests a set chosen from earlier hits. This is one part of the list. Unmarked numbers belong to inactive results. Rule as the data show it: active = inhibition above about 50%; inactive = the rest.
Assay: Mycobacterium tuberculosis growth inhibition, primary screen (AID 1259343)
Settings: inhibition: at 10 µM, stronger effect = higher value; outcome: 10 uM

Structure (SMILES) | inhibition
Cc1ccc(Oc2ccc3ncccc3c2N)c(Br)c1 | 14.7%
O=C1CC(c2ccccc2)CC(=O)C1S(=O)c1ccc(Cl)cc1 (centres undefined) | 58.1% (active)
C=CCc1ccccc1OCCn1cnc2ccccc21 | 57% (active)
CC(C)(C)c1ncc(CNc2ccc(OCC(F)(F)F)nc2)s1 | 76.1% (active)
O=C(Nc1cnc(-c2ccccc2)nc1)C1CCCC1 | 48.4%
CN(Cc1ccc2cccc(O)c2n1)Cc1noc(C2CCC2)n1 | 98.5% (active)
O=C(NCC(=O)N1CCCCC1)c1sc2ccccc2c1Cl | 70.3% (active)
CN=c1scc(-c2ccc(F)cc2)n1N=Cc1ccccc1Br | -41.8%
COc1ccc(C(=O)C2CCCN(Cc3nc(-c4ccc(F)cc4)cs3)C2)c(OC)c1 (centres undefined) | 31.3%
Cc1ccccc1CC1(CO)CCCN(C(=O)CCC(F)(F)F)C1 (centres undefined) | 29.1%
Cc1nn(-c2ccccc2)c2[nH]cc(C(=O)Nc3ccc(N(C)C)cc3)c(=O)c12 | 29%
Cc1sc2nc(CSC3=NCCS3)[nH]c(=O)c2c1C | 49%
NC(=O)C1CCN(c2nc3cc(C(F)(F)F)ccc3s2)C1 (centres undefined) | 34.5%
O=c1[nH]n2c(=O)c3ccccc3nc2c2ccccc12 | 86% (active)
CC(Cc1cnccn1)NC(=O)CCc1nnc(CCC2CCCCC2)o1 (centres undefined) | 33.8%
Cc1c(Br)c(Nc2ccc(Cl)cc2)nn1C | -14.8%
CCCC(C)NC(=O)Cn1cnc2cc(F)ccc2c1=O (centres undefined) | 86.9% (active)
O=C(Nc1ccc(-c2cnc(C3CC3)o2)cc1)C1CCCC1 | -17.9%
C(=NNc1ccc2ccccc2n1)c1ccc2c(c1)OCCO2 | 27.8%
CC(C)c1ccc(Oc2ccc3nnnn3n2)cc1 | 55.6% (active)
CN1CCC(=C2c3ccccc3Sc3ccccc32)CC1 | 60.1% (active)
CC1(C)C2(Cl)C(Cl)C(Cl)C(Cl)(C(Cl)Cl)C1(Cl)C2Cl (centres undefined) | 65.2% (active)
O=C(Nc1cccc(-c2noc(C3CC3)n2)c1)C1CCOCC1 | 11.2%
O=C1N=C(c2ccccc2)OC1=CC=Cc1ccccc1 | -12.3%
Cc1[nH]c2ccccc2c1N=Nc1ccc(SC(F)F)cc1 | 58.3% (active)

Structure (SMILES) | inhibition
O=C(CCl)Nc1ccc(OC(F)F)c(Cl)c1 | 86.6% (active)
O=C(NC1CCCCCC1)c1ccco1 | 55.1% (active)
COC(=O)Cc1ccc(C(=O)CCl)s1 | 92.5% (active)
Cn1ccsc1=NC(=O)c1csc(-c2ccc(Cl)cc2)n1 | 15.8%
O=C(c1ccc(-c2ccccc2)cc1)C1CCCN(Cc2ccncc2)C1 (centres undefined) | inactive
c1ccc(-c2nnc3n2NC(c2ccc4c(c2)OCO4)S3)cc1 (centres undefined) | -2.01%
Nc1c([N+](=O)[O-])ccc2c1=[N+]([O-])C1(CCCCC1)[N+]=2[O-] | 101% (active)
COCCCNc1nccc2[nH]c(-c3cccc(C(C)C)c3)nc12 | 78.4% (active)
O=C1NC(=S)SC1=Cc1ccc(F)c(F)c1 | 88.5% (active)
CN1CCN(c2ccc3nc(-c4c(N)c5c(F)cccc5[nH]c4=O)[nH]c3c2)CC1 | 30.7%
Cc1nonc1C(=O)N1CCCC(C(=O)c2ccc(Oc3ccccc3)cc2)C1 (centres undefined) | 13.8%
Cc1cccc(-c2ncc(CNCCCc3ccccc3)cn2)c1 | 24.1%
O=C(Nc1nnc(C2=COCCO2)o1)c1cc(Cl)cc(Cl)c1 | 93.4% (active)
Clc1ccc(OCCOCCOc2ccc(Cl)cc2)cc1 | 21.3%
COC(=O)C1=C(C(=O)OC)SC(=CC(=S)c2ccc(OC)cc2)S1 | 82.8% (active)
O=C(COc1ccccc1)NN=Cc1ccc(Br)cc1 | 89.4% (active)
CCOc1cc(C=CC(=O)c2ccc(Cl)cc2)ccc1O | 54% (active)
CN(Cc1ccco1)C(=O)c1sc2cc(F)ccc2c1Cl | 20.1%
CCN(C(=S)NC(=O)C1CC1)C1CCCCC1 | 20.5%
c1cc2c(cc1-c1csc(NCC3CCC3)n1)OCCCO2 | 3.11%
O=C(Nc1cc(F)ccc1F)c1ccc(NC(=O)C2CC2)s1 | 23.9%
O=C(NC1CCS(=O)(=O)C1)c1ccc(Br)o1 (centres undefined) | 10.7%
O=C(Nc1ccc(Oc2ccccc2F)cc1)C1CCN(Cc2cccc3c2OCO3)CC1 | 93.3% (active)
NCCOB(c1ccccc1)c1ccccc1 | 101% (active)
